Test results taken from PubChem BioAssay AID1533 (PCMD, 2009).
Out of some 160,000 compounds screened, about 45 (0.03%) were called active. Rule as the data show it: active = inhibition mostly above about 34% (no sharp cut-off); inconclusive = no clear call, values can overlap the other calls; inactive = mostly below about 22%. For the sample, actives were picked, then their nearest neighbours and some compounds at random.

Molecular target: dTDP-4-dehydrorhamnose reductase (Mycobacterium tuberculosis (strain ATCC 25618 / H37Rv)) + dTDP-4-dehydrorhamnose 3,5-epimerase (Mycobacterium tuberculosis (strain ATCC 25618 / H37Rv)) (UniProt P9WH09+P9WH11)
Assay: M. tuberculosis RmlC/RmlD coupled enzyme inhibitors, primary screen, biochemical, compound mixtures, 384-well, from 1536-well plates (AID 1533)
Conditions: RmlC+RmlD coupled enzyme assay, percent inhibition, primary screen in compound mixtures, stronger effect = higher value
[1] = measured here: mean retest inhibition, at 5.5 µM

Sequence of dTDP-4-dehydrorhamnose reductase (Mycobacterium tuberculosis (strain ATCC 25618 / H37Rv)) + dTDP-4-dehydrorhamnose 3,5-epimerase (Mycobacterium tuberculosis (strain ATCC 25618 / H37Rv)) (P9WH09 whole entry, looked up): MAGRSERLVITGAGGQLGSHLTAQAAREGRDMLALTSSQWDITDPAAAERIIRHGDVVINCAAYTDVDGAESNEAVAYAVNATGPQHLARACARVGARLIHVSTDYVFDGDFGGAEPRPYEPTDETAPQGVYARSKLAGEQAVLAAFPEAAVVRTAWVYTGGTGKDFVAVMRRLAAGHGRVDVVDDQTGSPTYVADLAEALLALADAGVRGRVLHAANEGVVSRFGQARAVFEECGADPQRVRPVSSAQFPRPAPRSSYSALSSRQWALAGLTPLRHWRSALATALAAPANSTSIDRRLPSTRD
Sequence of dTDP-4-dehydrorhamnose reductase (Mycobacterium tuberculosis (strain ATCC 25618 / H37Rv)) + dTDP-4-dehydrorhamnose 3,5-epimerase (Mycobacterium tuberculosis (strain ATCC 25618 / H37Rv)) (P9WH11 whole entry, looked up): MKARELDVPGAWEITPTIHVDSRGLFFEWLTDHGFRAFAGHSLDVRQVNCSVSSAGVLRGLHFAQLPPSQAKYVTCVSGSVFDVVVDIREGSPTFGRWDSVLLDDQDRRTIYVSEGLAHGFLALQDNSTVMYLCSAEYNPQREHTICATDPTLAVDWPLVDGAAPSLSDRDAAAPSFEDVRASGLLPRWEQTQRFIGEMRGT

CC(=O)c1c(C)[nH]c(=S)c(C#N)c1-c1ccc(F)cc1
inhibition (at 3.6 µM): 10.4% (inactive)

COc1ccc(NS(=O)(=O)c2ccc(N3CCOCC3)c(NC(=O)c3ccccc3Br)c2)cc1
inhibition (at 3.6 µM): -4.87% (inactive)

O=C(Cc1ccccc1Cl)N1CCN(c2ccccn2)CC1
inhibition (at 3.6 µM): -5.39% (inactive)

COc1ccc([N+](=O)[O-])cc1N(CC(O)CN(CC(C)C)CC(C)C)S(=O)(=O)c1ccc(C)cc1 (stereo not given)
inhibition (at 3.6 µM): 2.56% (inactive)

Cc1ccc(CSc2nc3[nH]ncc3c(=O)[nH]2)cc1
inhibition (at 3.6 µM): 65.1% (inactive) | inhibition [1]: 4.96%

C/C(=N\NC(=O)c1nc(C)cc(C)n1)c1ccccc1
inhibition (at 3.6 µM): -2.86% (inactive)

O=C1[C@@H]2C(c3cccnc3)=NO[C@@H]2C(=O)N1c1ccc(Cl)cc1Cl
inhibition (at 3.6 µM): 13.9% (inactive)

O=C(NCc1ccc(F)cc1)C1CCC(CNc2c(N3CCOCC3)c(=O)c2=O)CC1 (stereo not given)
inhibition (at 3.6 µM): 43.3% (inactive) | inhibition [1]: -8.27%

O=C(O)CCc1nc2cc(Cl)ccc2n(Cc2ccccc2)c1=O
inhibition (at 3.6 µM): -4.14% (inactive)

CCOc1ccc(CCN2C(=O)c3cccnc3C2=O)cc1OCC
inhibition (at 3.6 µM): 3.14% (inactive)

Cc1ccc(SCc2c(C(=O)N/N=C/C3CC=CCC3)nnn2-c2nonc2N)cc1 (stereo not given)
inhibition (at 3.6 µM): 9.89% (inactive)

C/C(CCc1ccccc1)=N\NC(=O)c1ccc(CN2CCOCC2)cc1
inhibition (at 3.6 µM): 6.96% (inactive)

O=C(NCc1cccnc1)C(=O)Nc1nc(-c2ccccc2)cs1
inhibition (at 3.6 µM): -5.87% (inactive)

CC(C)OCCCNC(=O)c1ccc(C2SCC(=O)N2Cc2ccco2)cc1 (stereo not given)
inhibition (at 3.6 µM): 1.23% (inactive)

CCN(CC)c1ccc(NC(=O)C2CCC(CNc3c(N4CCCC4)c(=O)c3=O)CC2)c(C)c1 (stereo not given)
inhibition (at 3.6 µM): 6.36% (inactive)

CCN1CCc2nc(NC(=O)c3cc(F)c(F)cc3Cl)sc2C1
inhibition (at 3.6 µM): -6.97% (inactive)

Cc1cccn2c(CNCC(C)Oc3cccnc3)c(C(=O)N3CCOCC3)nc12 (stereo not given)
inhibition (at 3.6 µM): 7.78% (inactive)

CC(=O)Nc1ccc(NC(=O)CSc2nnc(COc3ccccc3C)n2CC2CCCO2)cc1 (stereo not given)
inhibition (at 3.6 µM): 7.46% (inactive)

O=C(Nc1ccc(-c2ccc3nncn3n2)cc1)C1CCCCC1
inhibition (at 3.6 µM): -6.47% (inactive)

CC1=NNC(=O)C1CC(=O)N/N=C/c1ccncc1 (stereo not given)
inhibition (at 3.6 µM): 8.8% (inactive)

COc1cccc(C(=O)n2ccc(-c3cccs3)n2)c1
inhibition (at 3.6 µM): 2.94% (inactive)

O=C1C2C3C=CC(C3)C2C(=O)N1c1ccc(-c2nc3ccccc3c(=O)o2)cc1 (stereo not given)
inhibition (at 3.6 µM): 1.56% (inactive)

O=S(=O)(NCc1ccco1)c1cnc(Cl)c(Cl)c1
inhibition (at 3.6 µM): 11.4% (inactive)

Cc1cc(N2CCN(c3ccc(F)cc3)CC2)n2ncnc2n1
inhibition (at 3.6 µM): 15.1% (inactive)

CC1CC1C(=O)OCC(=O)c1c(N)n(C)c(=O)n(C)c1=O (stereo not given)
inhibition (at 3.6 µM): -8.03% (inactive)

COc1ccc(CNC(=O)C(Cc2ccccc2)n2cccc2)cc1 (stereo not given)
inhibition (at 3.6 µM): 6.07% (inactive)

CCc1cccc(CC)c1NC(=S)Nc1ccc2cn[nH]c2c1
inhibition (at 3.6 µM): -7.83% (inactive)

CCOC(=O)C1(Cc2cccc(OC)c2)CCN(C(C)CC(C)(C)O)CC1 (stereo not given)
inhibition (at 3.6 µM): 7.5% (inactive)

Cc1c(NC(=O)CN2C(=O)C(=O)N(Cc3ccccc3)C2=O)c(=O)n(-c2ccccc2)n1C
inhibition (at 3.6 µM): 7.63% (inactive)

Cc1ccc(/C=C/C(=O)O)cc1S(=O)(=O)N1CCC(Cc2ccccc2)CC1
inhibition (at 3.6 µM): -14% (inactive)

C=CCSc1nnc(NC(=O)c2ccc(NC(C)=O)cc2)s1
inhibition (at 3.6 µM): 2.48% (inactive)

C=CCc1cccc2cc(C(=O)NC3CCCC3)c(=O)oc12
inhibition (at 3.6 µM): 3.42% (inactive)

O=C(O)CCCCCCCCCC[n+]1ccccc1
inhibition (at 3.6 µM): 9.14% (inactive)

CC(=O)NC(CC(=O)Nc1nccs1)c1ccccc1 (stereo not given)
inhibition (at 3.6 µM): 3.67% (inactive)

CC(C)(C)NC(=O)/C(=C/c1cccnc1)NC(=O)c1ccco1
inhibition (at 3.6 µM): -0.65% (inactive)

O=S(=O)(NC(=S)Nc1ccccc1)c1ccc(F)cc1
inhibition (at 3.6 µM): -3.25% (inactive)

O=[N+]([O-])/C=C1\CCCCCN1
inhibition (at 3.6 µM): -6.23% (inactive)

N#C/C(=C(\O)C(F)(F)F)c1nnc2n1CCCCC2
inhibition (at 3.6 µM): 31.1% (inactive) | inhibition [1]: -1.52%

CCn1c(CSCc2c(Cl)cccc2Cl)n[nH]c1=S
inhibition (at 3.6 µM): -0.03% (inactive)

CN(CCC1CCOCC1)Cc1cn[nH]c1-c1ccc(-c2ccccc2)cc1
inhibition (at 3.6 µM): 9.21% (inactive)

CC1C(=O)NC(=O)C1c1ccccc1 (stereo not given)
inhibition (at 3.6 µM): 11.3% (inactive)

Cc1cc(Nc2ccc(N3CCOCC3)cc2)c2cccc(C)c2n1
inhibition (at 3.6 µM): 35.8% (inactive) | inhibition [1]: -6.33%

O=C(COc1cc(Cl)c(Cl)cc1Cl)NCCc1ccccn1
inhibition (at 3.6 µM): 6.74% (inactive)

CC(NC(=S)Nc1ccccc1)C(c1cccs1)N1CCOCC1 (stereo not given)
inhibition (at 3.6 µM): 3.55% (inactive)

COc1ccccc1Cn1c(CO)nc2ccccc21
inhibition (at 3.6 µM): 17.8% (inactive)

Cc1cc(C(=O)Cn2cnc3cc([N+](=O)[O-])ccc3c2=O)c(C)n1CC1CCCO1 (stereo not given)
inhibition (at 3.6 µM): 5.54% (inactive)

COc1ccc(CCNC(=O)C(=O)Nc2ccc3nc4n(c(=O)c3c2)CCCCC4)cc1OC
inhibition (at 3.6 µM): -7.43% (inactive)

O=C(NC1C2CC3CC(C2)CC1C3)c1ccc(N2CCNCC2)c([N+](=O)[O-])c1 (stereo not given)
inhibition (at 3.6 µM): -17.8% (inactive)

CC(=O)NC(=S)Nc1ccc(NC(=O)c2cccnc2)cc1
inhibition (at 3.6 µM): 2.81% (inactive)

CNC(=O)C(NC(=O)c1ccccc1)=C(C)C
inhibition (at 3.6 µM): 3.15% (inactive)

COc1cc(N/C=C2\CC(=O)NC(C)=C2C#N)cc(OC)c1OC
inhibition (at 3.6 µM): -11.2% (inactive)

CC(C)=C(NC(=O)c1ccccc1)C(=O)N/N=C(\C)c1ccccc1O
inhibition (at 3.6 µM): 51.8% (active) | inhibition [1]: 31.3%

CCc1ccc(-n2c(SCc3cc(=O)n4cc(Br)ccc4n3)nc3[nH]ncc3c2=O)cc1
inhibition (at 3.6 µM): -10.8% (inactive)

Cc1ccc(/C=N/NC(=O)CSc2ccccn2)o1
inhibition (at 3.6 µM): 70% (inactive) | inhibition [1]: -5.62%

Cc1cc(C)c(NC(=O)CN2C(=O)NC(Cc3ccccc3)C2=O)c(C)c1 (stereo not given)
inhibition (at 3.6 µM): 43.2% (inactive) | inhibition [1]: 7.39%

CCOC(=O)CNC(=O)CSc1ccc2nnc(-c3cccnc3)n2n1
inhibition (at 3.6 µM): -13.1% (inactive)

O=C(Nc1cccnc1)c1cc([N+](=O)[O-])ccc1Cl
inhibition (at 3.6 µM): -16% (inactive)

CCN(CC)S(=O)(=O)c1ccc(NC(=O)c2cccnc2Cl)c(NC(=O)c2cccnc2Cl)c1
inhibition (at 3.6 µM): 9.89% (inactive)

Cc1ccccc1C(=O)Nc1ccc(N2CCCCCC2)cc1
inhibition (at 3.6 µM): -4.06% (inactive)

C=CCN(CC=C)C(=O)COC(=O)c1n[nH]c2ccccc12
inhibition (at 3.6 µM): 5.16% (inactive)

CN(c1ccccc1)S(=O)(=O)c1cc(C(=O)OCC(=O)N2CCN(C(=O)c3ccco3)CC2)ccc1Cl
inhibition (at 3.6 µM): 3.76% (inactive)

O=C(COC(=O)/C=C/c1ccc2c(c1)OCO2)NC1CCS(=O)(=O)C1 (stereo not given)
inhibition (at 3.6 µM): -0.46% (inactive)

CCC1=NN2C(=N)/C(=C/c3cc(C)n(-c4ccccc4)c3C)C(=O)N=C2S1
inhibition (at 3.6 µM): -9.8% (inactive)
